{"source": "PubChem BioAssay AID743446", "about": "(Broad Institute, 2014)", "note": "Entries with a potency or affinity are not part of this list. Active and inactive are the calls of the source. How the calls were made is not given here.", "data": [{"test": "HEK293 cell cytotoxicity, dose response, cytotoxicity control, plate reader, cherry-picked samples (AID 743446)", "details": "hits give low values; at 26 µM unless noted", "values": [{"compound": "c1ccc(COc2ccc(OCCCN3CCCC3)cc2)cc1", "max activity": "-13.8% [at 0.05 µM] (inactive)"}, {"compound": "O=C(CCCc1ccccc1)Nc1cccc(C(=O)O)c1", "max activity": "48.9% (inactive)"}, {"compound": "CC(C)C(=O)N1CCN(c2ccc(NC(=O)COc3ccccc3[N+](=O)[O-])cc2)CC1", "max activity": "-46.9% (inactive)"}, {"compound": "CO[C@H]1CN(C)C(=O)c2ccc(NC(=O)C3CC3)cc2OC[C@@H](C)N(C(=O)Cc2ccccn2)C[C@H]1C", "max activity": "22% [at 1.6 µM] (inactive)"}, {"compound": "CC(C)c1ccc(NC(=O)N2CCN(S(=O)(=O)c3ccccc3)CC2)cc1", "max activity": "17.9% [at 0.38 µM] (inactive)"}, {"compound": "CCS(=O)(=O)N1Cc2ccccc2CC1C(=O)Nc1nc2ccccc2s1", "note": "(centres undefined)", "max activity": "11.4% [at 0.38 µM] (inactive)"}, {"compound": "O=C(O)c1cccc(Nc2ccnc(Nc3cccc(C(=O)O)c3)n2)c1", "max activity": "-12.2% [at 0.05 µM] (inactive)"}, {"compound": "CC(=O)N1CCCC(c2cc(C(=O)Nc3ccccc3)no2)C1", "note": "(centres undefined)", "max activity": "-27% [at 12 µM] (inactive)"}, {"compound": "O=C(Nc1nc2cc3c(cc2s1)OCO3)c1ccco1", "max activity": "45.6% [at 0.05 µM] (inactive)"}, {"compound": "O=C(O)c1ccc(N/N=C/c2ccc(OC(=O)c3cccc(Cl)c3)cc2)cc1", "max activity": "-7.42% [at 3 µM] (inactive)"}, {"compound": "COc1cc(NC(=O)c2cccs2)c(C(=O)OCC(=O)c2cc(C)n(-c3ccccc3)c2C)cc1OC", "max activity": "17.2% (inactive)"}, {"compound": "CO[C@@H]1CN(C)C(=O)c2ccc(NC(=O)C3CC3)cc2OC[C@@H](C)NC[C@@H]1C", "max activity": "12% [at 3 µM] (inactive)"}, {"compound": "CCCn1c(C)cc(C(=O)CN2C(=O)c3ccccc3S2(=O)=O)c1C", "max activity": "-16% [at 3 µM] (inactive)"}, {"compound": "O=C(Nc1cccc(-c2ccc(N3CCCCC3)nn2)c1)C(F)(F)F", "max activity": "-33.5% [at 3 µM] (inactive)"}, {"compound": "Cc1cc(C(=O)Nc2ccc(N3CCCCC3)cc2)no1", "max activity": "16% [at 0.195 µM] (inactive)"}, {"compound": "Cc1cc(-c2ccccc2)n2ncc(-c3ccccc3)c2n1", "max activity": "19.9% [at 0.8 µM] (inactive)"}, {"compound": "Cc1ccc(S(=O)(=O)N2CCCc3nc(-c4ccc(F)cc4)ccc32)cc1", "max activity": "43.2% [at 12 µM] (inactive)"}, {"compound": "C[C@H](CO)N1C[C@H](C)[C@H](CN(C)C(=O)Nc2ccccc2)OCCCC[C@H](C)Oc2ccc(NC(=O)NC3CCCCC3)cc2C1=O", "max activity": "6.41% (inactive)"}, {"compound": "C[C@H](CO)N1C[C@H](C)[C@H](CN(C)C(=O)Nc2ccc(C(F)(F)F)cc2)OCCCC[C@H](C)Oc2ccc(NC(=O)NC3CCCCC3)cc2C1=O", "max activity": "66% (inactive)"}, {"compound": "COc1ccc(-c2cc(C(=O)Nc3cccc(O)c3)no2)cc1", "max activity": "75.5% [at 0.195 µM] (inactive)"}, {"compound": "Cc1ccsc1/C=N/Nc1cccc(C(=O)O)c1", "max activity": "25.6% [at 0.8 µM] (inactive)"}, {"compound": "c1ccc(-n2cnnc2SCc2cn3cccnc3n2)cc1", "max activity": "82.5% [at 0.8 µM] (inactive)"}, {"compound": "O=C(O)c1ccc(N/N=C/c2c[nH]c3ccccc23)cc1", "max activity": "10.4% [at 3 µM] (inactive)"}, {"compound": "COc1cccc(-c2cc(C(=O)N3CCCCCC3)no2)c1", "max activity": "-9.64% [at 12 µM] (inactive)"}, {"compound": "COc1ccc(CCNC(=O)C2CCN(S(=O)(=O)c3ccc(Cl)cc3)CC2)cc1OC", "max activity": "-15% [at 0.05 µM] (inactive)"}, {"compound": "COc1cc(C(=O)Nc2nc(-c3cccs3)cs2)cc(OC)c1OC", "max activity": "53.9% [at 6 µM] (inactive)"}, {"compound": "C[C@H]1CCCCO[C@@H](CN(C)C(=O)Nc2ccccc2)[C@@H](C)CN([C@@H](C)CO)C(=O)c2cc(NC(=O)NC3CCCCC3)ccc2O1", "max activity": "12.4% [at 0.05 µM] (inactive)"}, {"compound": "OC1CCC(Nc2ccn3nc(-c4cccc(OCc5ccccc5)c4)cc3n2)CC1", "note": "(centres undefined)", "max activity": "-14.9% [at 12 µM] (inactive)"}, {"compound": "CC(=O)Nc1ccc(S(=O)(=O)c2ccnc3cc(Cl)ccc23)cc1", "max activity": "-26.3% [at 12 µM] (inactive)"}, {"compound": "CC(=O)Nc1cccc(-c2ccnc3c2CC(C(=O)NCc2cccnc2)O3)c1", "note": "(centres undefined)", "max activity": "0% [setting not given] (inactive)"}, {"compound": "Cc1ccccc1OCC(=O)Nc1cccc(C(=O)O)c1", "max activity": "6.54% (inactive)"}, {"compound": "COc1cccc(C(=O)Nc2ccc3c(c2)OC[C@@H](C)N(CC2CC2)C[C@H](C)[C@H](OC)CN(C)C3=O)c1", "max activity": "13% [at 0.05 µM] (inactive)"}, {"compound": "CCOC(=O)Nc1ccc(N2CCOCC2)c(S(=O)(=O)Nc2ccc(Cl)cc2)c1", "max activity": "-19.3% (inactive)"}, {"compound": "CCCNC(=O)N1[C@H](C#N)[C@H](c2ccc(C#Cc3ccc(F)cc3)cc2)[C@H]1CO", "max activity": "-37% (inactive)"}]}]}
